From PubChem BioAssay (Tox21) come the findings set out here.

Records with an inconclusive call do not appear. Entries that show only a call come without a potency. Values without a mark were called inactive. The source made the active and inactive calls. Calls come from the whole dose curve.
Potency is the fitted concentration of half-maximal effect.

Beta-2 adrenergic receptor (Homo sapiens), sequence (P07550 whole entry, looked up): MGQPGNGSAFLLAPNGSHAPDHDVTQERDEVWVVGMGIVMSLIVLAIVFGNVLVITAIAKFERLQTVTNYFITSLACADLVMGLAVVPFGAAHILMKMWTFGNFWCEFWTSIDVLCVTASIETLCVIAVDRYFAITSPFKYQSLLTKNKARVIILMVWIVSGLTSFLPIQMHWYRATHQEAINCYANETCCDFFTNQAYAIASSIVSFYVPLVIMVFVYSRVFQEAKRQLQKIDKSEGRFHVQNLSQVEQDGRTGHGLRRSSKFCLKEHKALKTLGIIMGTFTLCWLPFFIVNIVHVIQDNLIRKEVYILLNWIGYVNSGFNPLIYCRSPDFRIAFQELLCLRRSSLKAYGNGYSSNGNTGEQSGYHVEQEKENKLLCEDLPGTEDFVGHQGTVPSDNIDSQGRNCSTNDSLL

The assay has as its target Beta-2 adrenergic receptor (Homo sapiens) (UniProt P07550). Nature of the assay: Adrenergic beta2 receptor (ADRB2) small molecule antagonists, cell-based qHTS assay (AID 1963592). Note: nearly all actives have a fitted effect of over 50% in size. The settings on record: CHO-ADRB2 cells, isoproterenol-stimulated cAMP HTRF ratio, 0.5 h; series mostly up to 92.4 µM. An excerpt:
U.S. Tox21 Program National Center for Advancing Translational Sciences [NCATS] Division of Preclinical Innovation [DPI] U.S. Environmental Protection Agency [EPA] National Institutes of Environmental Health Sciences [NIEHS] National Toxicology Program [NTP] U.S. Food and Drug Administration [FDA] Tox21 Assay Overview: Beta adrenergic receptors (Beta-ARs) belong to the G-protein coupled receptor (GPCR) superfamily, includes three subtypes - beta1, beta2, and beta3. Beta1-AR is the predominant receptor subtype expressed in the heart, and beta2-AR is expressed in the kidney, lung, blood vessel and in the heart, and beta3 is found in the adipocytes. Beta1 and 2 ARs couple to Gs protein and elevate cyclic adenosine mono phosphate (cAMP), which activates protein kinase A and leads to the downstream signaling responsible for the physiological actions. Beta-AR agonists or antagonists are the most prescribed therapeutic agents for heart failure and asthma, and these were one of the first target receptors for the rational drug design. Tox21 10K compound library was screened using the cAMP-Gs dynamic assay (Cisbio Bioassays, Shelton, CT) to identify agonists/antagonists of the Gs-coupled human adrenergic, beta2 receptor (ADRB2) in the CHO-ADRB2 cell line (Codex BioSolutions, Inc. Gaithersburg, MD), which stably over-expresses ADRB2. The principle of cAMP-Gs dynamic assay is based on HTRF technology, which facilitates the fluorescence resonance energy transfer (FRET) between donor Europium cryptate and acceptor d2-labeled cAMP. The cAMP generated within cells competes with the red acceptor, d2-labled cAMP, for binding to the monoclonal anti-cAMP-cryptate (Europium donor). An increase in intracellular cAMP leads to the disruption of FRET signal, and the signal is inversely proportional to the cAMP concentration. Propranolol HCl (Sigma-Aldrich, St. Louis, MO) was used as a positive control in the screening.
Tox21 Assay Protocol Summary: CHO-ADRB2 cells were dispensed at 1,000/well in 4uL assay medium into white/solid 1536-well plates (Greiner Bio-One North America Inc., Monroe, NC) using a Multidrop Combi dispenser (ThermoFisher Scientific, Waltham, MA). The assay plates were incubated at 37C and 5% CO2 for an overnight (18-20hr). Then positive control and test compounds dissolved in DMSO were transferred to the assay plates at 23nL using a Pintool station (Wako, San Diego, CA). Following the compound and positive control transfer, 1uL agonist-stimulation mix containing 1nM Isoproterenol HCl, 100uM IBMX and 25uM Ro-20-1724 was added to each well of the assay plates using BioRAPTR Flying Reagent Dispenser (FRD, Beckman Coulter, Brea, CA). The assay plates were incubated at room temperature for 0.5hr. Then 2.5ul each d2-labled cAMP and anti-cAMP-cryptate solutions were added separately to each well of the assay plates using an FRD and the assay plates were incubated at room temperature for 1hr. The fluorescence signal was measured at two different wavelengths (665nm and 615nm) using an Envision plate reader (Perkin Elmer, Shelton, CT). Data were expressed as the ratio of 665 nm/615 nm.
For `CCOC(=O)COc1ccc2c(C)c(CCN(CC)CC)c(=O)oc2c1Cl`, the Potency result is “inactive”.

As for `O=C(CCCCCCC(=O)Nc1ccccc1)NO`, the Potency entry was “inactive”.

With `CCCCCCCCCCCCCOS(=O)(=O)O`, the Potency entry is “inactive”.

Take `O=C1OC(=O)c2c(Br)c(Br)c(Br)c(Br)c21`: the Potency result was “inactive”.

Regarding `O=C(O)Cn1cnnn1`, the Potency entry was “inactive”.

As to `COc1cc([C@@H]2c3cc4c(cc3[C@@H](O[C@@H]3O[C@@H]5CO[C@@H](C)O[C@H]5[C@H](O)[C@H]3O)[C@H]3COC(=O)[C@H]23)OCO4)cc(OC)c1O`, the Potency result is “inactive”.

As to `Cc1nnc(SCC2=C(C(=O)O)N3C(=O)[C@@H](NC(=O)Cn4cnnn4)[C@H]3SC2)s1`, the Potency result is “inactive”.

Turning to `CC/C=C\C/C=C\C/C=C\CCCCCCCC(=O)OC`, the Potency entry is “inactive”.

In the case of `FC1(F)C(F)(F)C(F)(F)C2(F)C(F)(F)C(F)(F)C(F)(F)C(F)(F)C2(F)C1(F)F` (stereo not given), the Potency result is “inactive”.

As for `CC(=O)NCCCS(=O)(=O)O`, the Potency entry was “inactive”.

Regarding `Nc1cc(Cl)cc(S(=O)(=O)O)c1O`, the Potency entry was “inactive”.

With `CCCC/C=C/CCCCO`, the Potency entry was “inactive”.

In the case of `O=C(c1ccc(F)cc1)C1CCN(CCn2c(=S)[nH]c3ccccc3c2=O)CC1`, the Potency is 29.8 µM (active).

Consider `CC1CCC(=O)C1=O` (stereo not given), for which the Potency entry is “inactive”.

For `Nc1cccc([N+](=O)[O-])c1`, the Potency result was “inactive”.

As for `COCc1nnc(-c2ccc[n+]([O-])c2)n1-c1c(Cl)c(Cl)cc2[nH]c(=O)c(=O)[nH]c12`, the Potency entry was “inactive”.

On to `C=CCN1C[C@H](C(=O)N(CCCN(C)C)C(=O)NCC)C[C@@H]2c3cccc4[nH]cc(c34)C[C@H]21`, for which the Potency result is “inactive”.

As for `CC1CN(c2ccccc2)NC1=O` (stereo not given), the Potency result was “inactive”.

As to `Clc1ccccc1CN1CCc2sccc2C1`, the Potency result was “inactive”.

As to `CC1=CC(C)C(C=O)C(C)C1` (stereo not given), the Potency entry was “inactive”.

Regarding `CC(CN)CC(C)(C)CCN` (stereo not given), the Potency entry is “inactive”.

Take `CC(C)=CCCC(C)CCOC=O` (stereo not given): the Potency result was “inactive”.

Regarding `C=C(C)C(=O)OCCO`, the Potency result is “inactive”.

Turning to `COC(=O)[C@@H]1CC2=CC(=O)CC[C@]2(C)[C@@]23O[C@@H]2C[C@@]2(C)[C@@H](CC[C@@]24CCC(=O)O4)[C@H]13`, the Potency entry is “inactive”.

With `CCC(C)(CCC(C)C)C(=O)[O-].CCC(C)(CCC(C)C)C(=O)[O-].[Zn+2]` (stereo not given), the Potency entry is “inactive”.

Regarding `Brc1c(NC2=NCCN2)ccc2nccnc12`, the Potency entry is “inactive”.

`SCCOCCOCCS`: the Potency result is “inactive”.

Regarding `C[C@@H](N)C(=O)O`, the Potency result is “inactive”.

Consider `Cc1c(C(=O)NN2CCCCC2)nn(-c2ccc(Cl)cc2Cl)c1-c1ccc(Cl)cc1`, for which the Potency entry was “inactive”.

With `Oc1ccc(CCNCCCCCCNCCc2ccccc2)cc1O`, the Potency entry was “inactive”.

With `C#Cc1cccc(Nc2ncnc3cc(OCCOC)c(OCCOC)cc23)c1`, the Potency entry is “inactive”.

Take `CCCCOCCOCCOCCOCCO`: the Potency entry was “inactive”.

As for `CCCCC(CC)CNCC(CC)CCCC` (stereo not given), the Potency result is “inactive”.

In the case of `CCCCCOc1ccccc1/C(=C\SC)n1ccnc1`, the Potency result is “inactive”.

Turning to `C1CN(SSN2CCOCC2)CCO1`, the Potency entry is “inactive”.

Turning to `Brc1c2ccccc2c(Br)c2ccccc12`, the activity change, negative = inhibition was -10.4% [at 8.39 µM].

Take `COc1cc(/C=C/c2ccccc2)oc(=O)c1`: the Potency result was “inactive”.

For the compound `CC(=O)OC(C)OC(C)=O`, the Potency result is “inactive”.

For the compound `CCCCCCCCCCCCCC[P+](CCCC)(CCCC)CCCC` (tested in a mixture with another compound), the Potency entry was “inactive”.

For the compound `S=C(S)NCCNC(=S)S`, the Potency result was “inactive”.
